Drawing on PubChem BioAssay (NCI), this text covers growth for 12 compounds.

Molecules are shown by their SMILES. This is part of a sample that, as a whole, favours compounds with a hit. Of some 83,000 tested, about 20% had one in any assay.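 Treatment: one concentration, 48 hours, 96-well format. Scoring: percent growth, with anything below 10 considered active.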 A number with no mark means an inactive call. Activity calls are given as the source filed them.

Common to all, as to assay: NCI-60 one-dose screen, 48 h (100 = growth as untreated, 0 = no growth, -100 = all killed)
What all share (details): 10 µM unless noted

For experiment [1], the system named is SK-MEL-2 melanoma.
In experiment [2] the test system is EKVX NSCLC.
Experiment [3] has as its system SN12C renal.
Experiment [4] deals with UO-31 renal.
Experiment [5] deals with TK-10 renal.
Experiment [6] relates to ACHN renal.
Experiment [7] deals with CAKI-1 renal.
Experiment [8] deals with A498 renal.
In experiment [9] the test system is CCRF-CEM leukemia.
Experiment [10] concerns MOLT-4 leukemia.

As for `C=CCn1c(-c2nc3ccc(C(=C(C#N)C#N)c4ccccc4)cc3[nH]2)cc2cc(Br)ccc21`, the growth was 96.7% in [1]; 42.9% in experiment [2]; 69% in experiment [3]; 51.9% in experiment [4]; 94% in experiment [5]; 55.6% in experiment [6]. For the same compound, the growth in experiment [7] was 48.8%; in experiment [8], 87.7%; in experiment [9], 50.5%; in experiment [10], 36.4%.
For the compound `COc1ccccc1N1CCN(C2=CC(=O)C(C)=C(C)C2=O)CC1`, the growth was 101% in experiment [1]; 101% in experiment [2]; 104% in [3]; 93.7% in experiment [4]; 116% in [5]; 110% in experiment [6]. The growth in [7] is 104%; in experiment [8] it was 86.3%; in [9] it was 101%; in experiment [10], 93.3%.
Consider `C=C(C=O)[C@@H]1CC[C@]2(COC(C)=O)CC[C@]3(C)C(CC[C@@H]4[C@@]5(C)CC[C@H](OC(C)=O)C(C)(C)[C@@H]5CC[C@]43C)[C@@H]12` (stereo not given in full), for which the growth in experiment [1] was -28% (active); in experiment [2], 12.9%; in experiment [3] it was 1.13% (active); in experiment [4], -94% (active); in [5] it was 35.5%; in experiment [6], -54.3% (active). The growth in experiment [7] was -14.9% (active); in [8] it was -41% (active); in experiment [9], 10.9%; in experiment [10], -18.1% (active).
Regarding `N#Cc1cnc2ccc(-c3cnc(N)nc3)cc2c1N1CCc2cc(F)c(Cl)cc21`, the growth in experiment [1] was -32.5% (active); in [2], -7.03% (active); in experiment [3] it was 15%; in [4] it was -6.05% (active); in experiment [5] it was -20.5% (active); in experiment [6] it was 7.59% (active). Besides, the growth in experiment [7] is 5.2% (active); in [8] it was -49.7% (active); in experiment [9] it was 5.74% (active); in experiment [10], 0.22% (active).
`CN1CCN(Cc2ccc(NC(=O)c3cncc(C#Cc4cnc5ccc(N6CCN(C)CC6)nn45)c3)cc2C(F)(F)F)CC1`: the growth in [1] was 56.4%; in experiment [2] it was -84.9% (active); in experiment [3], 15.7%; in experiment [4], 20.1%; in experiment [5], 59%; in [6] it was -98.1% (active). Further, the growth in experiment [7] was -95.3% (active); in experiment [8], 43.7%; in [9] it was -2.14% (active); in [10], -26.2% (active).
`CCN(CC)c1cn(-c2ccc(S(N)(=O)=O)cc2)nn1`: the growth in experiment [1] is 109%; in experiment [2] it was 105%; in [3], 105%; in experiment [4], 91.8%; in experiment [5], 103%; in experiment [6], 106%. In addition, the growth in [7] is 93.9%; in experiment [8] it was 83.4%; in [9] it was 106%; in [10], 97.7%.
`Cc1ccc(-c2nnc(SCc3ccc(O)c4ncccc34)n2-c2ccccc2)cc1`: the growth is -0.952% (active) in [1]; 10.7% in experiment [2]; 15.1% in [3]; -12.8% (active) in [4]; 7.85% (active) in experiment [5]; 8.47% (active) in experiment [6]. Moreover, the growth in experiment [7] is 9.59% (active); in experiment [8], 26%; in [9] it was 8.76% (active); in experiment [10] it was 8.15% (active).
Take `CCCCCc1ccc(S(=O)(=O)Nc2cccc(-c3csc(NC(=O)CN4CCN(CCO)CC4)n3)c2)cc1`: the growth in [1] was 99.7%; in experiment [2], 81.4%; in [3], 86.6%; in [4], 79.9%; in [5], 113%; in experiment [6] it was 101%. The growth in [7] is 76.2%; in experiment [8], 81%; in experiment [9] it was 53.8%; in [10], 58.8%.
Consider `O=C1[C@H]2Cc3c([nH]c4ccccc34)[C@@H](c3ccc(Cl)cc3)N2C(=O)CN1C1CCN(Cc2ccccc2)CC1`, for which the growth in [1] was 84.7%; in experiment [2] it was 41.3%; in [3] it was 45.9%; in experiment [4], 26.4%; in experiment [5] it was 82.3%; in [6], 40.6%. In addition, the growth in experiment [7] was 38%; in experiment [8], 74.8%; in experiment [9], 43.3%; in experiment [10], 27.1%.
On to `C=C(C)[C@@H]1CC[C@]2(COC)CC[C@]3(C)[C@H](CC[C@@H]4[C@@]5(C)CCCNC(C)(C)[C@@H]5CC[C@]43C)[C@@H]12`, for which the growth is 84.6% in experiment [1]; 53.9% in [2]; 73.6% in [3]; 60.8% in experiment [4]; 79.6% in experiment [5]; 67% in [6]. Further, the growth in experiment [7] is 19%; in [8], 62.3%; in experiment [9] it was -10.1% (active); in experiment [10], -32.3% (active).
Turning to `O=C1Nc2ccccc2/C1=C/c1ccc(CO)n1-c1ccc(Cl)cc1`, the growth was 47.7% in experiment [1]; 63.6% in [2]; 65.2% in experiment [3]; 59.2% in [4]; 115% in experiment [5]; 56.1% in [6]. Moreover, the growth is 52.8% in experiment [7], 35.4% in experiment [8], 33% in experiment [9] and 26.7% in experiment [10].
Take `COc1ccc(C(=O)Nc2ncc(Cc3ccccc3Cl)s2)cc1`: the growth in [1] was -1.02% (active); in experiment [2], 41.7%; in experiment [3], 32.7%; in experiment [4] it was 38.1%; in experiment [5] it was 64.3%; in experiment [6], 32.5%. In addition, the growth was 36.4% in experiment [7], -8.09% (active) in experiment [8], 18.7% in experiment [9] and 13.8% in experiment [10].
